Measured values as given in PubChem BioAssay (NCI).
About 79,000 compounds went through this panel and 15% of them were active in at least one assay; those are over-represented in the sample as a whole. Values without a mark were called inactive. Active and inactive are the calls of the source. Cut-off read from the data, not from the text of the source: active = growth inhibition above about 70%; inactive = the rest.

Legend:
[1] = NCI Yeast Anticancer Drug Screen. Data for the rad50 strain (AID 155);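 note: 0% = growth of vehicle-only cultures of the same strain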; conditions: S. cerevisiae rad50 strain growth inhibition, stronger effect = higher value
Procedure, shortened: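 Genetically altered yeast (DNA repair pathway); compound treatment; growth inhibition vs vehicle ctrl.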

[2] = NCI Yeast Anticancer Drug Screen. Data for the mec2-1 strain (AID 157); conditions: S. cerevisiae mec2-1 strain, stronger effect = higher value
Procedure, shortened: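 Using mec2-1 yeast: add compound, measure growth, express inhibition versus vehicle-treated cultures.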

[3] = NCI Yeast Anticancer Drug Screen. Data for the sgs1 mgt1 strain (AID 161);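 note: 0% = growth of cultures given vehicle only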; conditions: S. cerevisiae sgs1 mgt1 strain, stronger effect = higher value
Procedure, shortened: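 Compounds are added to genetically altered yeast, and growth is compared with cultures given vehicle alone to give percent inhibition.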

[4] = NCI Yeast Anticancer Drug Screen. Data for the cln2 rad14 strain (AID 165);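 note: 0% = growth equal to vehicle treated cultures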; conditions: S. cerevisiae cln2 rad14 strain, stronger effect = higher value
Procedure, shortened: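 Yeast strain cln2 rad14, bearing defects in cell cycle control and DNA repair, serves as the test system; values reflect growth inhibition compared with vehicle.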

[5] = NCI Yeast Anticancer Drug Screen. Data for the bub3 strain (AID 167); conditions: S. cerevisiae bub3 mutant strain, stronger effect = higher value
Procedure, shortened: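 Yeast carrying a defined mutation is treated with each compound, and growth is compared with that of vehicle-exposed cells to give inhibition.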

[6] = NCI Yeast Anticancer Drug Screen. Data for the mlh1 rad18 strain (AID 175); conditions: S. cerevisiae mlh1 rad18 strain growth inhibition, stronger effect = higher value
Procedure, shortened: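 Steps: expose repair-defective yeast to compound; measure growth; express inhibition against vehicle-treated controls.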

[7] = at 5.0 µM (retest, dose inferred, filed as 0.5)
[8] = at 50.0 µM (retest, dose inferred, filed as 5.0)

SMILES	growth inhibition [1, 7]	growth inhibition [1, 8]	growth inhibition ([1]; at 50.0 µM)	growth inhibition [2, 7]	growth inhibition [2, 8]	growth inhibition ([2]; at 50.0 µM)	growth inhibition [3, 7]	growth inhibition [3, 8]	growth inhibition ([3]; at 50.0 µM)	growth inhibition [4, 7]	growth inhibition [4, 8]	growth inhibition ([4]; at 50.0 µM)	growth inhibition [5, 7] [%]	growth inhibition [5, 8]	growth inhibition ([5]; at 50.0 µM)	growth inhibition [6, 7]	growth inhibition [6, 8]	growth inhibition ([6]; at 50.0 µM)
S=C(NCc1ccccc1)[S][Sb]([S]C(=S)NCc1ccccc1)[c]1ccccc1	1%	95% (active)	95.8% (active)	2%	97% (active)	88.4% (active)	-138%	93% (active)	96% (active)	-6%	89% (active)	69.8%	-11	93% (active)	84.5% (active)	6%	87% (active)	97.3% (active)
COc1ccc(C(c2c(O)c3ccccc3oc2=O)N2CCOCC2)c(OC)c1 (configuration not stated)	-4%	3%	33.4%	-6%	19%	23.1%	-4%	4%	35.6%	3%	-3%	20.3%	-2	0%	69.2%	-7%	-3%	43.4%
Cc1occc1C(=S)Nc1ccc(Cl)c(C(=O)OCC(F)(F)F)c1	23%	92% (active)	92.2% (active)	21%	93% (active)	92.8% (active)	26%	96% (active)	90.8% (active)	21%	97% (active)	88.5% (active)	29	99% (active)	91.2% (active)	27%	96% (active)	86.8% (active)
COc1cc([C@H]2c3c(cc(OC)c(OC)c3OC)CC3COC(=O)[C@@H]32)cc2c1OCO2 (some centres not stated)	4%	37%	95.5% (active)	2%	25%	98.8% (active)	9%	38%	52.2%	1%	4%	98.5% (active)	-2	53%	99.3% (active)	-2%	9%	97.5% (active)
Cc1sc(N=Nc2c(O)[nH]c3ccccc23)nc1-c1ccccc1	20%	31%	-2%	16%	27%	-2.15%	17%	30%	19.9%	14%	19%	13.7%	24	60%	-20.1%	11%	39%	-26.4%
CC(NC(=O)C(NC(=O)C(NC(=O)C(F)(F)F)C(C)C)C(C)C)C(=O)Oc1c(Cl)c(Cl)c(Cl)c(Cl)c1Cl (configuration not stated)	5%	70% (active)	59%	6%	62%	86.7% (active)	21%	80% (active)	82.9% (active)	10%	68%	77.7% (active)	-20	65%	85.6% (active)	28%	83% (active)	78.7% (active)
COc1ccc2c(N3CCN(C(=O)C(Cl)(Cl)Cl)CC3)cc(C)nc2c1	2%	4%	2.05%	1%	0%	0.2%	1%	0%	-24.6%	0%	0%	-2.9%	0	7%	-0.5%	3%	4%	2.75%
CCCN(CCC)c1ccc(Cc2ccc(N(CCC)CCC)cc2N)c(N)c1	-3%	96% (active)	97.8% (active)	-5%	98% (active)	98.3% (active)	-6%	99% (active)	44.5%	-1%	91% (active)	97% (active)	-1	96% (active)	96.8% (active)	-5%	95% (active)	98.1% (active)
COc1cc(/C=C2\CCc3ccccc3C2=O)ccc1O	-18%	99% (active)	89.2% (active)	-14%	100% (active)	92.2% (active)	-28%	99% (active)	88% (active)	5%	99% (active)	90.8% (active)	24	99% (active)	91.5% (active)	-20%	99% (active)	84.3% (active)
S=C(NN1CCOCC1)SSC(=S)NN1CCOCC1	97% (active)	99% (active)	99.5% (active)	97% (active)	99% (active)	99.6% (active)	94% (active)	99% (active)	99.6% (active)	92% (active)	83% (active)	99.3% (active)	34	99% (active)	99.8% (active)	77% (active)	99% (active)	99.5% (active)
O=C1c2ccccc2-c2cc3ccccc3nc21	28%	89% (active)	72.7% (active)	21%	70% (active)	60.8%	15%	67%	48.2%	23%	73% (active)	62.4%	15	73% (active)	61.3%	16%	82% (active)	84.5% (active)
CCC[n+]1ccnc2ccccc21	2%	2%	15.3%	-11%	-1%	8.3%	-4%	-10%	27.9%	13%	4%	11%	-2	-5%	19.6%	-4%	14%	22.9%
O=C(CC(=O)c1ccccc1)CC(O)(c1ccccc1)c1ccccc1	30%	90% (active)	84.9% (active)	32%	94% (active)	89.1% (active)	26%	89% (active)	89.7% (active)	27%	72% (active)	87.6% (active)	42	94% (active)	87.9% (active)	42%	88% (active)	86.5% (active)
Nc1ccc(S(=O)(=O)NCc2nccs2)cc1	-5%	81% (active)	17.9%	14%	58%	50%	2%	53%	28.4%	-7%	60%	47.4%	37	80% (active)	31.7%	11%	87% (active)	70.5% (active)
C=C1CC23CCC4C(C)(C(=O)O)CCCC4(C)C2CCC1C3 (configuration not stated)	27%	98% (active)	90.5% (active)	40%	98% (active)	91% (active)	18%	97% (active)	90% (active)	19%	97% (active)	87.2% (active)	13	97% (active)	89.3% (active)	49%	98% (active)	82% (active)
O=C(O)/C=C/C(=O)Nc1cc2c(cc1Br)-c1ccccc1C2Br (configuration not stated)	8%	77% (active)	9.15%	1%	38%	40.9%	3%	69%	7.45%	-1%	27%	38.1%	-12	71% (active)	-3.8%	4%	81% (active)	11.2%
COc1ccc(C2CC(c3sc(Nc4ccc(C)cc4)nc3C)=NN2)cc1 (configuration not stated)	-1%	20%	80.3% (active)	-33%	60%	62%	-2%	16%	71.4% (active)	-1%	38%	69.1%	-4	32%	12.2%	-2%	31%	59.9%
Ic1ccc2c(c1)N(c1ccccc1)c1cc(N=c3ccc4nc5ccc(I)cc5n(-c5ccccc5)c-4c3)ccc1N2	-3%	15%	81.5% (active)	12%	4%	93.6% (active)	-4%	-13%	76% (active)	1%	29%	91.8% (active)	-8	11%	97.3% (active)	-7%	18%	93.9% (active)
NC(=Nc1ccccc1)SCc1ccc([N+](=O)[O-])cc1	47%	67%	30.2%	51%	78% (active)	43%	13%	71% (active)	57.2%	52%	76% (active)	16.8%	29	76% (active)	70.5% (active)	43%	70% (active)	19.4%
